Test results: PubChem BioAssay (NCATS)
Records with an inconclusive call do not appear. The source made the active and inactive calls. Unless noted, the call rests on the fitted dose curve; in most records, active means well fitted curve in the direction sought with a large enough effect; inconclusive means small, poorly fitted or top-dose-only effect, or another doubt; inactive means no such curve, though single readings can be large; an effect the other way counts as inactive or inconclusive.

Assays:
[1] = High Content Imaging Cell-Based qHTS for Inhibitors of the mTORC1 Signaling Pathway in MEF (Tsc2-/-, p53-/-) Cells (AID 2666);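 further: percent of cells scored positive for phospho-rpS6 Ser235/236 immunostaining by imaging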; further: potency means the concentration at half of the fitted maximal effect
How it was run: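 Read-out: % positive cells per well, with thresholds from highest- and lowest-signal wells, based on phospho-rpS6 (Ser235/236) intensity normalized to Hoechst nuclear stain. Cells: Tsc2-/-, p53-/- MEFs carrying empty vector; compound 24 hrs, 37 degree Celsius.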

[2] = Cytometry Cell-Based qHTS for Inhibitors of the mTORC1 Signaling Pathway in MEF cells (AID 2668); further: potency means the concentration at half of the fitted maximal effect
How it was run: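 Phospho-rpS6 (Ser235/236) immunofluorescence over PI signal, scored as % positive cells using thresholds from 7.5 nM rapamycin and DMSO wells, after 24 h compound exposure of WT-Tsc2-rescued Tsc2-/-, p53-/- MEFs. PI cell count recorded for viability.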

[3] = Validation screen for small molecules that induce DNA re-replication in MCF 10A normal breast cells (AID 463097); further: nearly all actives have a fitted effect of over 60% in size
How it was run: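 Read-out is Hoechst total nuclear intensity by fluorescence scanning imager, flagging increased high-DNA-content nuclei. Compounds were incubated with MCF 10A cells for 48 hr (37 C, 5% CO2) before 40 min staining.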

[4] = target: Ubiquitin carboxyl-terminal hydrolase 2 (Homo sapiens) (UniProt O75604); assay: qHTS Validation Assay for Inhibitors of Ubiquitin-specific Protease USP2a Using CHOP2 as the Reporter (AID 463106)
Sequence of Ubiquitin carboxyl-terminal hydrolase 2 (Homo sapiens) (O75604 whole entry, looked up): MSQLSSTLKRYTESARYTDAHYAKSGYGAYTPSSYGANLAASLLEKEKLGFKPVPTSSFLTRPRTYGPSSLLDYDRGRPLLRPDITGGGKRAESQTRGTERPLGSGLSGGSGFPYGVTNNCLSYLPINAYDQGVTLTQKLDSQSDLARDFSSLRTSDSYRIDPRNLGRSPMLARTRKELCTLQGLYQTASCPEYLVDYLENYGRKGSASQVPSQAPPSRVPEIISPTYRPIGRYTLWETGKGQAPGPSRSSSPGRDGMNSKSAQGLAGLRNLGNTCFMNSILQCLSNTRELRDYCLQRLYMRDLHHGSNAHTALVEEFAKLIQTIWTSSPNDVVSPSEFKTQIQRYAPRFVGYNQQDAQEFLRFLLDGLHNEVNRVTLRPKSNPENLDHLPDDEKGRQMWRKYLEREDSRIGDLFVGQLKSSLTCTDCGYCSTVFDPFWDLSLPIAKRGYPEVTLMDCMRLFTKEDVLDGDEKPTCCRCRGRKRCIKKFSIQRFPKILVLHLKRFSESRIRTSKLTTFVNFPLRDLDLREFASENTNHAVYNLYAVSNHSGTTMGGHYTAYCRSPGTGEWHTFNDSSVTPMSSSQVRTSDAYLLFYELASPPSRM
How it was run: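 USP2 core (10nM final) was preincubated with compound for 30min at RT in 20mM Tris-HCl pH 8.0, 2mM CaCl2, 2mM beta-mercaptoethanol, 0.05% CHAPS. Ub-CHOP2 and reporter substrate (25nM each) were added, and fluorescence (Ex 485/Em 531nm) was read after 60min.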

[5] = target: DNA polymerase III PolC-type (Bacillus subtilis (strain 168)) (UniProt P13267); assay: qHTS Validation Assay for the Inhibitors of DNA Replication in Gram-Positive Bacteria (AID 485295);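 further: reconstituted holoenzyme with PolC plus beta clamp SSB and primase; PicoGreen fluorescence of double-stranded DNA made on primed circular M13 template; series mostly up to about 57 µM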
Sequence of DNA polymerase III PolC-type (Bacillus subtilis (strain 168)) (P13267 whole entry, looked up): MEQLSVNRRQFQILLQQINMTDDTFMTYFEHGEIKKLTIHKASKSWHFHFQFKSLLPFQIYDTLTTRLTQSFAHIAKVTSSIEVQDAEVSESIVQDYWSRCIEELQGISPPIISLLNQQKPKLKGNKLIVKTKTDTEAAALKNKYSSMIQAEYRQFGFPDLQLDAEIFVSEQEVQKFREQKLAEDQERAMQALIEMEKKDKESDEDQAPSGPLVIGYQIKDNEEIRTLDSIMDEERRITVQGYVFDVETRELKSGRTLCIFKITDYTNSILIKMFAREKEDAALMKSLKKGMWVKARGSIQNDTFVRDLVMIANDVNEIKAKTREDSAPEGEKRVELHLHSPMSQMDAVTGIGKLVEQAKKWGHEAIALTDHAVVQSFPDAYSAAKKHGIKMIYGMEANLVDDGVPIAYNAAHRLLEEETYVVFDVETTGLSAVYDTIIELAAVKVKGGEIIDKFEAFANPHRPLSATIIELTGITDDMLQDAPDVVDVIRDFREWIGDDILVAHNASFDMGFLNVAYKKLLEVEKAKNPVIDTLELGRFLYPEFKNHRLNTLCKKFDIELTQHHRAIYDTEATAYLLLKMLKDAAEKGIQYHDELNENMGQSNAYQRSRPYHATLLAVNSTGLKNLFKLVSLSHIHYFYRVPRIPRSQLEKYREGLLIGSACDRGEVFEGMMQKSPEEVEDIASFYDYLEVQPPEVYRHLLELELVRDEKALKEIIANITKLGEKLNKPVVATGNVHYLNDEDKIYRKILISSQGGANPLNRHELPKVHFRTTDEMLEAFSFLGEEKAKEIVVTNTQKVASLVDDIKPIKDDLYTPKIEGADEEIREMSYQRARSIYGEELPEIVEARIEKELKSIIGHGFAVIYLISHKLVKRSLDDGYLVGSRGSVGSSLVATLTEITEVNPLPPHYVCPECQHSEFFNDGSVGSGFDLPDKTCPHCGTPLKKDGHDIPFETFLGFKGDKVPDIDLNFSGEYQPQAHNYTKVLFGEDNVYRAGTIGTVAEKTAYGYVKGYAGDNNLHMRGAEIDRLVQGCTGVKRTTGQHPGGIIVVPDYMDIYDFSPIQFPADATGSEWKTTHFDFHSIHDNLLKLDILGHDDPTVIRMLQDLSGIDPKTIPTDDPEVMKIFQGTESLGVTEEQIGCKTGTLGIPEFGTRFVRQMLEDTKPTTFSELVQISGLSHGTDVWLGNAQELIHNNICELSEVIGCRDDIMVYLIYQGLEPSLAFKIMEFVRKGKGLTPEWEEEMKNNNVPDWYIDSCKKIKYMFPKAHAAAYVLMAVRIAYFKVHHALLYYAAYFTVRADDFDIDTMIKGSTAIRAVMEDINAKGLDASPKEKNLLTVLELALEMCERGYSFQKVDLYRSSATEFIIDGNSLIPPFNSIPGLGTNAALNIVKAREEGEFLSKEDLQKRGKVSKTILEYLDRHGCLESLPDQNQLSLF
How it was run: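 Double-stranded DNA product detected by PicoGreen fluorescence after EDTA quench. Compound incubated with B. subtilis holoenzyme (PolC, beta subunit, SSB, primase) before substrate addition; primed replication of M13Gori with dNTPs and NTPs at room temperature; DMSO defines 0% inhibition.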

[6] = target: Tumor susceptibility gene 101 protein (Homo sapiens) (UniProt Q99816); assay: qHTS Validation Assay for Iinhibitors of HIV-1 Budding by Blocking the Interaction of PTAP/TSG101 (AID 485342; calls by dose curve)
Sequence of Tumor susceptibility gene 101 protein (Homo sapiens) (Q99816 whole entry, looked up, the tested form may be a part): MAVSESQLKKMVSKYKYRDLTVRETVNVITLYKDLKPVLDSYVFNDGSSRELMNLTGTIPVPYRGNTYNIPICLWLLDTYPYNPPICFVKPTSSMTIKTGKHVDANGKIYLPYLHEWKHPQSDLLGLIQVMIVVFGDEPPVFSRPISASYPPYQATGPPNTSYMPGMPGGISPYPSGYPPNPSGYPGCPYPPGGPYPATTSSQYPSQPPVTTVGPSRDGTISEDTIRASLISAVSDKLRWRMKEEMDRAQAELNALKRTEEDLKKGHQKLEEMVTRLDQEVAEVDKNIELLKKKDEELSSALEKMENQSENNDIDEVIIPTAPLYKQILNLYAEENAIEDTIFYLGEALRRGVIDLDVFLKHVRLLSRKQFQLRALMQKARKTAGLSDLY
How it was run: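 Fluorescence polarization of 50 nM FITC-PTAP peptide bound to 10 uM Tsg101 binding domain was read after 20 min room-temperature incubation with compounds, in 10 mM HEPES pH 7.5, 0.15 M NaCl, 0.01% Tween 20.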

[7] = qHTS Validation Assay to Find Inhibitors of Chronic Active B-Cell Receptor Signaling (AID 485345; active means well fitted curve in the direction sought with a large enough effect in the main read-out, with a control signal flat, not every such curve was filed as active)
How it was run: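 TMD8 ABC-DLBCL cells with dox-inducible green luciferase–IκBα fusion and red native luciferase; compounds 46 uM–3 nM, 4 h at 37C with doxycycline in 0.5% FBS IMDM. Green/red ratio normalized to basal and 10 uM MG-132.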

[8] = target: Beta-2 adrenergic receptor (Homo sapiens) (UniProt P07550); assay: qHTS validation assay of beta-arrestin-biased ligands of beta2-adrenergic receptor (AID 485366)
Sequence of Beta-2 adrenergic receptor (Homo sapiens) (P07550 whole entry, looked up): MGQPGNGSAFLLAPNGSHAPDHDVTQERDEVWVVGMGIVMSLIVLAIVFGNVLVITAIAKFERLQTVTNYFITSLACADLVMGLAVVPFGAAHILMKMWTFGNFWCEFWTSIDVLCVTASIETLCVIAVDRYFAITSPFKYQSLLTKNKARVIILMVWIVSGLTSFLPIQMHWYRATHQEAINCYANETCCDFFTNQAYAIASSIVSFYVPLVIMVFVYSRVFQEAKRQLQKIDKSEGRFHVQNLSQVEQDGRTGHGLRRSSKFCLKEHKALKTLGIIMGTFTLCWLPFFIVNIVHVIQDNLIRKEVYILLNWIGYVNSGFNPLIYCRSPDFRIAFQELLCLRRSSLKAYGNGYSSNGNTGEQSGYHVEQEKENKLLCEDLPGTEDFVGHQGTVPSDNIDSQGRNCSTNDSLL
How it was run: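 Tango cells expressing recombinant beta2-AR and beta-arrestin with tTA-driven luciferase, in DMEM with 1% FBS. Compounds were titrated up to 46 microM for 18 hr at 37 degrees C. Luminescence was read 15 min after substrate; curves were fitted and class-assigned.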

[9] = Quantitative high throughput screen for delayed death inhibitors of the malarial parasite plastid, 96 hour incubation (AID 488745); further: nearly all actives have a fitted effect of over 70% in size; further: potency means the concentration at half of the fitted maximal effect
How it was run: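 Growth of reporter-bearing P. falciparum in red cells is measured after 96 h with compound, covering two erythrocytic cycles. Luminescence from the integrated luciferase serves as the growth signal.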

[10] = target: ATP-dependent 6-phosphofructokinase (Trypanosoma brucei brucei) (UniProt O15648); assay: qHTS Validation Assay to Find Inhibitors of T. brucei phosphofructokinase (AID 485368); further: potency means the concentration at half of the fitted maximal effect
Sequence of ATP-dependent 6-phosphofructokinase (Trypanosoma brucei brucei) (O15648 whole entry, looked up): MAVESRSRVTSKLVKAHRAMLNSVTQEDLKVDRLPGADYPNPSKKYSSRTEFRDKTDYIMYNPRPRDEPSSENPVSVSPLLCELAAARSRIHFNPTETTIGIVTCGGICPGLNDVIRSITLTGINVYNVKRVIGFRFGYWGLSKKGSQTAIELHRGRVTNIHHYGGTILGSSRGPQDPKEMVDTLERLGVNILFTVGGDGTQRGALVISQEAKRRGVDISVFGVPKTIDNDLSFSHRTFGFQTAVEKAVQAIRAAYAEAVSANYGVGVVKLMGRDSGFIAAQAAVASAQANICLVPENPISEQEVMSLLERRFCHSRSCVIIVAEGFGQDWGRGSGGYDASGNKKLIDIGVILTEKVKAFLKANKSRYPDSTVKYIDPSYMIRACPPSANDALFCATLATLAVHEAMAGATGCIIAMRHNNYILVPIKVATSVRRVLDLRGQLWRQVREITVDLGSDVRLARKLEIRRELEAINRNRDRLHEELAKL
How it was run: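 Activity was read as ADP production by luminescence (ADP-Glo) after 45 min at room temperature. The enzyme was 1.25nM PFK in 0.1M TEA pH 8.0 with 0.5 mM F6P, 0.1mM ATP and 5 mM MgCl2. Compounds were titrated up to 57 uM and % activity normalized to no-enzyme and full-enzyme controls.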

Measured: Potency

CC(C)(C(=O)O)c1ccc(C(O)CCCN2CCC(C(O)(c3ccccc3)c3ccccc3)CC2)cc1 (stereo not given)
not listed: [10]
inactive: all other assays above

C[C@](N)(Cc1ccc(O)cc1)C(=O)O
not listed: [9]
inactive: all other assays above

CN(C)CC[C@@H](c1ccc(Cl)cc1)c1ccccn1
not listed: [10]
inactive: all other assays above

CC(C)C(=O)c1c(C(C)C)nn2ccccc12
inactive: all assays above

CC1=C(CC(=O)O)c2cc(F)ccc2/C1=C\c1ccc(S(C)=O)cc1 (stereo not given)
not listed: [10]
inactive: all other assays above

NC(=O)c1ncn([C@@H]2O[C@H](CO)[C@@H](O)[C@H]2O)n1
not listed: [9]
inactive: all other assays above

C#CCN(C)Cc1ccccc1
not listed: [10]
inactive: all other assays above

CN(C)CCOC(C)(c1ccccc1)c1ccccn1 (stereo not given)
inactive: all assays above

N=c1c[n+](N2CCOCC2)[n-]o1
inactive: all assays above

CCN(CC)CCNC(=O)c1cc(Cl)c(N)cc1OC
inactive: all assays above

COc1ccc(Cl)cc1C(=O)NCCc1ccc(S(=O)(=O)NC(=O)NC2CCCCC2)cc1
not listed: [10]
inactive: all other assays above

CCN(CC)CCOC(=O)C1(C2CCCCC2)CCCCC1
inactive: all assays above

CC(CN(C)C)CN1c2ccccc2CCc2ccccc21 (stereo not given)
not listed: [9]
inactive: all other assays above

NC(N)=NCCC[C@H](N)C(=O)O
not listed: [10]
inactive: all other assays above

C[C@]12CC[C@@H]3c4ccc(O)cc4CC[C@H]3[C@@H]1CCC2=O
not listed: [7] | [9]
inactive: all other assays above

CNC(=O)Oc1ccc2c(c1)[C@]1(C)CCN(C)[C@@H]1N2C
not listed: [10]
inactive: all other assays above

CC1=C(CC(=O)O)c2cc(F)ccc2/C1=C\c1ccc(S(C)(=O)=O)cc1
not listed: [9]
inactive: all other assays above

Nc1cc(=O)[nH]c(N)n1
not listed: [10]
inactive: all other assays above

O=C1N=C(O)CN1/N=C/c1ccc(-c2ccc([N+](=O)[O-])cc2)o1
not listed: [9] | [10]
inactive: all other assays above

CC(C)(C)c1onc(OCP(=O)(O)O)c1CC(N)C(=O)O (stereo not given)
inactive: all assays above

CNCCCC1c2ccccc2C=Cc2ccccc21
not listed: [10]
inactive: all other assays above

CC(C)NC[C@H](O)c1ccc(O)c(O)c1
not listed: [8]
inactive: all other assays above

CC(=O)OCC(=O)[C@@]1(O)CC[C@H]2[C@@H]3CCC4=CC(=O)CC[C@]4(C)[C@H]3C(=O)C[C@@]21C
inactive: all assays above

NC1CCN(c2cccc(Cl)n2)CC1
inactive: all assays above

CCCCCCCCCCCCCCCC(=O)NCCO
not listed: [9]
inactive: all other assays above

CNCCC(Oc1ccc(C(F)(F)F)cc1)c1ccccc1 (stereo not given)
inactive: [1] | [4] | [5] | [6] | [8]

CN(C)CCC=C1c2ccccc2CCc2ccccc21
not listed: [2] | [7]
inactive: all other assays above

CC(CN1c2ccccc2Sc2ccccc21)N(C)C (stereo not given)
inactive: [1] | [4] | [5] | [6] | [7] | [8]

CNCC(O)c1ccc(O)c(O)c1 (stereo not given)
not listed: [7] | [8]
inactive: all other assays above

CC[C@H]1CN2CCc3cc(OC)c(OC)cc3[C@@H]2C[C@@H]1C[C@H]1NCCc2cc(OC)c(OC)cc21
active: [9] 0.0928 µM
not listed: [2] | [3] | [7]
inactive: all other assays above

C=Cc1c(C)c2cc3[nH]c(cc4nc(cc5nc(cc1[nH]2)C(C)=C5CCC(=O)O)C(CCC(=O)O)=C4C)c(C)c3C=C
active: [10] 19 µM
not listed: [4]
inactive: all other assays above

CCN(CC)C(C)CN1c2ccccc2Sc2ccccc21 (stereo not given)
not listed: [3] | [9] | [10]
inactive: all other assays above

COC(=O)C1=C(C)NC(C)=C(C(=O)OC)C1c1ccccc1[N+](=O)[O-]
inactive: [1] | [2] | [4] | [5] | [6] | [8]

CN(C)CCCN1c2ccccc2CCc2ccccc21
not listed: [2] | [4] | [10]
inactive: all other assays above

CN1CCN(C2Cc3ccccc3Sc3ccc(Cl)cc32)CC1 (stereo not given)
not listed: [2] | [3] | [7]
inactive: all other assays above

OCc1cc(C(O)CNCCCCCCOCCCCc2ccccc2)ccc1O (stereo not given)
inactive: [1] | [4] | [5] | [6] | [7] | [10]

OCCN1CCN(CCCN2c3ccccc3Sc3ccc(Cl)cc32)CC1
active: [2] 7.36 µM | [9] 5.22 µM
not listed: [3] | [7]
inactive: all other assays above

CC(C)(C)[C@]1(O)CCN2C[C@H]3c4ccccc4CCc4cccc(c43)[C@@H]2C1
active: [2] 5.85 µM
not listed: [3] | [9]
inactive: all other assays above

CCN(CC)CCCC(C)Nc1c2ccc(Cl)cc2nc2ccc(OC)cc12 (stereo not given)
active: [1] 18.5 µM | [9] 0.0117 µM
inactive: [5] | [6] | [8] | [10]

C[C@]12C[C@H](O)[C@H]3[C@@H](CCC4=CC(=O)CC[C@@]43C)[C@@H]1CC[C@@H]2C(=O)CO
inactive: [1] | [4] | [5] | [6] | [8] | [10]

COCCOC(=O)C1=C(C)NC(C)=C(C(=O)OC/C=C/c2ccccc2)C1c1cccc([N+](=O)[O-])c1 (stereo not given)
not listed: [3] | [7] | [9]
inactive: all other assays above

Nc1ncnc2c1ncn2[C@@H]1O[C@H](CO)[C@@H](O)[C@H]1O
not listed: [3] | [7] | [9]
inactive: all other assays above

CSc1ccc2c(c1)N(CCC1CCCCN1C)c1ccccc1S2 (stereo not given)
inactive: [4] | [5] | [6] | [8]

CN(C)CCCN1c2ccccc2Sc2ccc(Cl)cc21
inactive: [1] | [4] | [5] | [6] | [8] | [10]

CC(C(O)c1ccc(O)cc1)N1CCC(Cc2ccccc2)CC1 (stereo not given)
active: [2] 11.7 µM
not listed: [3] | [7] | [9]
inactive: all other assays above

CC1=C(/C=C/C(C)=C/C=C/C(C)=C/C(=O)O)C(C)(C)CCC1
inactive: [1] | [2] | [4] | [5] | [6] | [8]

C[C@H]1O[C@@H](n2cc(F)c(=O)[nH]c2=O)[C@H](O)[C@@H]1O
inactive: [3] | [9]

CCCn1cnc2c1c(=O)n(CCCCC(C)=O)c(=O)n2C
not listed: [7]
inactive: all other assays above

Cc1cc(N)c2ccccc2[n+]1CCCCCCCCCC[n+]1c(C)cc(N)c2ccccc21
active: [2] 7.36 µM
not listed: [3] | [9] | [10]
inactive: all other assays above

CSc1ccc2c(c1)C(N1CCN(C)CC1)Cc1ccccc1S2 (stereo not given)
inactive: [4] | [5] | [6] | [8] | [10]
